This is an account of results in the supplement of paper PMC4206461.

In test [1] the test system is Pseudomonas aeruginosa PA14 dppBCDF deletion mutant. In words: respiration area under curve with compound as sole nitrogen source, 24 h (OmniLog AUC (arbitrary units)); higher = more respiration / better utilisation as nitrogen source, active = 2000 or more; extreme values may be limits of the assay. How it is done: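 Biolog Phenotype MicroArray plates PM6-PM8: each di/tripeptide is the sole nitrogen source. Tetrazolium reduction was read in the OmniLog every 15 min for 24 h at 37°C and summarised as area under the respiration curve (arbitrary units). Values below 2000 count as no respiration. Strain is the dipeptide ABC transporter deletion mutant.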

Test [2] deals with Pseudomonas aeruginosa PA14 dppA1-A5 penta mutant + pBBR5.DppA1 (PA14_58350). In words: respiration area under curve with compound as sole nitrogen source, 24 h (OmniLog AUC (arbitrary units)); higher = more respiration / better utilisation as nitrogen source, active = 2000 or more. How it is done: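 Biolog Phenotype MicroArray plates PM6-PM8: each di/tripeptide is the sole nitrogen source. Tetrazolium reduction was read in the OmniLog for 24 h at 37°C and summarised as area under the respiration curve (arbitrary units). Values below 2000 count as no respiration. Strain is the SBP penta mutant complemented with DppA1 on a plasmid under its native promoter. Lys/His/Cys peptides are excluded.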

Test [3] deals with Pseudomonas aeruginosa PA14 wild type. The description is as above. How it is done:
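Biolog Phenotype MicroArray plates PM6-PM8: each di/tripeptide is the sole nitrogen source (IF-0 medium with succinate/ferric citrate and dye mix A). Tetrazolium reduction was read in the OmniLog every 15 min for 24 h at 37°C and summarised as area under the respiration curve (arbitrary units). The paper counts values below 2000 as no respiration and above 8000 as solid respiration. Replicate datasets are averaged.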

Unmarked numbers belong to inactive results.

As for `NCC(=O)N[C@@H](CO)C(=O)O` (plate: PM6), the “respiration area under curve” value in test [1] is 2360 (active).
Still for that read-out and setting: the figure for `N[C@@H](CCC(=O)O)C(=O)N[C@@H](Cc1ccc(O)cc1)C(=O)O` (plate: PM6) is 44.
Take `CC[C@H](C)[C@H](N)C(=O)N[C@@H](CCSC)C(=O)O` (plate: PM6): the “respiration area under curve” value in test [1] is 0.
With `N[C@@H](Cc1ccccc1)C(=O)N[C@@H](Cc1ccc(O)cc1)C(=O)O` (plate: PM8), in test [1], the “respiration area under curve” value is 881.
As for `CC(C)[C@H](NC(=O)[C@@H](N)CO)C(=O)O` (plate: PM7), the “respiration area under curve” value in test [1] was 3050 (active).
On to `O=C(O)[C@@H]1C[C@@H](O)CN1C(=O)[C@@H]1CCCN1` (plate: PM7), for which the “respiration area under curve” value in test [2] and in test [1] was 0 in each case.
With `CC[C@H](C)[C@H](N)C(=O)NCC(=O)O` (plate: PM6), the “respiration area under curve” value in test [1] was 0.
With `N[C@@H](Cc1ccc(O)cc1)C(=O)N[C@@H](CCC(=O)O)C(=O)O` (plate: PM7), the “respiration area under curve” value in test [1] was 277.
With `C[C@H](N)C(=O)NCC(=O)O` (plate: PM6), in test [1], the “respiration area under curve” value is 3630 (active).
On the same count and under the same terms, the figure for `N[C@@H](CCC(=O)O)C(=O)N[C@@H](CC(=O)O)C(=O)O` (plate: PM6) is 0; for `CC(C)C[C@H](NC(=O)[C@@H](N)Cc1c[nH]c2ccccc12)C(=O)O` (plate: PM7) it is 1830.
Consider `N[C@@H](Cc1ccccc1)C(=O)N[C@@H](Cc1ccccc1)C(=O)O` (plate: PM7), for which the results for the “respiration area under curve” value in test [2] and in test [1] were 5690 (active) and 2740 (active), respectively.
Turning to `C[C@H](NC(=O)[C@@H](N)CCC(=O)O)C(=O)O` (plate: PM8), the “respiration area under curve” value in test [1] was 51.5.
As for `NC(N)=NCCC[C@H](N)C(=O)N[C@@H](Cc1ccc(O)cc1)C(=O)O` (plate: PM6), in test [1], the “respiration area under curve” value was 8750 (active).
For `N[C@@H](CO)C(=O)NCC(=O)O` (plate: PM7), in test [1], the “respiration area under curve” value was 1360.
For the compound `CC(C)C[C@@H](N)C(=O)NCC(=O)O` (plate: PM8), the “respiration area under curve” value in test [1] is 0.
As for `C[C@H](N)C(=O)N[C@@H](C)C(=O)N[C@@H](C)C(=O)O` (plate: PM8), in test [1], the “respiration area under curve” value is 6480 (active).
Same read-out and setting: the figure for `NC(N)=NCCC[C@H](N)C(=O)N[C@@H](CO)C(=O)O` (plate: PM6) is 8440 (active).
On to `NC(=O)CC[C@H](NC(=O)[C@@H](N)CC(=O)O)C(=O)O` (plate: PM8), for which the “respiration area under curve” value in test [1] was 5.25.
Same read-out and setting: the figure for `C[C@H](NC(=O)[C@@H](N)CO)C(=O)O` (plate: PM7) is 2670 (active); for `O=C(O)[C@H](Cc1c[nH]c2ccccc12)NC(=O)[C@@H]1CCCN1` (plate: PM8) it is 358.
Take `C[C@@H](O)[C@H](N)C(=O)N[C@@H](CCCN=C(N)N)C(=O)O` (plate: PM7): the “respiration area under curve” value in test [1] is 13800 (active).
Still for that read-out and setting: the figure for `CC(C)[C@H](NC(=O)[C@@H](N)CC(=O)O)C(=O)O` (plate: PM6) is 524.
As to `NCC(=O)NCC(=O)N[C@@H](Cc1ccccc1)C(=O)O` (plate: PM8), the “respiration area under curve” value is 3750 (active) in test [2] and 0 in test [1].
With `N[C@@H](Cc1ccccc1)C(=O)N[C@@H](CCC(=O)O)C(=O)O` (plate: PM8), the “respiration area under curve” value in test [1] is 0.
Turning to `CC(C)C[C@H](NC(=O)[C@@H](N)CC(C)C)C(=O)O` (plate: PM6), the “respiration area under curve” value in test [1] is 1380.
As for `C[C@H](N)C(=O)N[C@@H](Cc1c[nH]c2ccccc12)C(=O)O` (plate: PM6), in test [1], the “respiration area under curve” value was 3230 (active).
Turning to `CC[C@H](C)[C@H](N)C(=O)N[C@@H](Cc1ccc(O)cc1)C(=O)O` (plate: PM6), in test [1], the “respiration area under curve” value is 11.
The same measure, in the same setting: the figure for `NC(=O)C[C@H](NC(=O)[C@@H](N)CO)C(=O)O` (plate: PM8) is 10400 (active); for `CC(C)[C@H](N)C(=O)N[C@@H](Cc1ccc(O)cc1)C(=O)N[C@H](C(=O)O)C(C)C` (plate: PM8) it is 5710 (active); for `CSCC[C@H](NC(=O)CN)C(=O)O` (plate: PM6) it is 0.
On the same count and under the same terms, the figure for `CC[C@H](C)[C@H](N)C(=O)N1CCC[C@H]1C(=O)O` (plate: PM6) is 0; for `CC(C)[C@H](NC(=O)[C@@H](N)CCCN=C(N)N)C(=O)O` (plate: PM6) it is 7970 (active); for `CC(C)C[C@H](N)C(=O)N[C@H](CC(C)C)C(=O)O` (plate: PM8) it is 0.
Turning to `C[C@@H](O)[C@H](N)C(=O)NCC(=O)O` (plate: PM7), the figures for the “respiration area under curve” value in test [2] and in test [1] were 6220 (active) and 0.75, respectively.
Consider `NC(Cc1c[nH]c2ccccc12)C(=O)NC(Cc1ccccc1)C(=O)O` (centres undefined) (plate: PM7), for which the entries for the “respiration area under curve” value in test [2] and in test [1] were 365 and 14.8, respectively.
For the compound `CC(C)[C@H](NC(=O)[C@@H](N)CCC(=O)O)C(=O)O` (plate: PM6), the figures for the “respiration area under curve” value in test [2], in test [3] and in test [1] were 2600 (active), 5390 (active) and 0, respectively.
